Test results published in PubChem BioAssay AID2058 (Sanford-Burnham Center for Chemical Genomics, 2009).
Out of some 290,000 compounds screened, about 150 (0.052%) were called active. The sample holds actives, similar compounds and a random draw of the others, so the mix is not that of the screen.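 How the source made its calls: active means inhibition of at least 50% with at least 30 cells and total cytoplasm GFP at most 10,000,000; inconclusive means under 30 cells or total GFP of 10,000,000 plus; inactive means the rest.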 Measured potencies and affinities stand elsewhere.

These compounds were tested against G-protein coupled receptor 35 (Homo sapiens) (UniProt Q9HC97) (assay: inhibition of zaprinast-stimulated GPR35 beta-arrestin translocation – imaging, U2OS, beta-arrestin-GFP, zaprinast agonist, primary screen (AID 2058)). Conditions: zaprinast antagonism, at 10 µM, active compounds read high.
G-protein coupled receptor 35 (Homo sapiens), sequence (Q9HC97 whole entry, looked up): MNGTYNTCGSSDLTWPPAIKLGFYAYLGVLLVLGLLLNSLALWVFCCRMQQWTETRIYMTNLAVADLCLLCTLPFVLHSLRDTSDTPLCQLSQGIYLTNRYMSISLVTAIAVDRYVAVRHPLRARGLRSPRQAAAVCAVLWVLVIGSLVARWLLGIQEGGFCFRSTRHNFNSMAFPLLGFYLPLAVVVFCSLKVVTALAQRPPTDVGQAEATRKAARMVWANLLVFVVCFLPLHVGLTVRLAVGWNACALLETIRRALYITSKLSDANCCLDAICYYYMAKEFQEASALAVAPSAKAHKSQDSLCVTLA

| SMILES | inhibition |
| --- | --- |
| CCN(C(=O)Cc1c(C(=O)O)n(C)c2ccccc12)c1cccc(C)c1 | 6.8% (inactive) |
| O=[N+]([O-])c1c(Nc2ccc(O)cc2)cc(Cl)c2nonc12 | 72.1% (active) |
| O=C(CCCN1C(=O)/C(=C/c2ccccc2)SC1=S)Nc1cccc(O)c1 | -8.3% (inactive) |
| NS(=O)(=O)c1ccc(CCNC(=O)CCCOc2ccccc2)cc1 | 3.9% (inactive) |
| COc1ccc(C2CC(c3ccc(F)cc3)=NN2c2ccccc2)cc1OC (centres undefined) | -7.1% (inactive) |
| CCOc1ccc(CNc2ccc3c(c2)nc(C)n3C)cc1 | 4.9% (inactive) |
| O=C1/C(=C/c2ccc(O)c([N+](=O)[O-])c2)SC(=S)N1Cc1ccccc1 | 0.6% (inactive) |
| O=C(c1ccsc1)N1CCCC(Nc2ccc(F)c(F)c2)C1 (centres undefined) | 0% (inactive) |
| COc1ccc(-n2c(C)nnc2SCC(=O)N2CCOCC2)cc1 | -0.9% (inactive) |
| COc1cc(C#N)ccc1OCC(=O)N1CCc2ccccc2C1 | 10.3% (inactive) |
| COC(=O)CSc1nc2ccc(NC(=O)c3ccccc3C(=O)N3CCOCC3)cc2s1 | -10.4% (inactive) |
| N#CC1=C(N)C(C#N)(C#N)C(c2ccncc2)C2CN(C(=O)OCc3ccccc3)CC=C12 (centres undefined) | -3% (inactive) |
| c1ccc(-c2ccc(SCc3cccnc3)nn2)nc1 | -18.4% (inactive) |
| CN1CC=C2C(C#N)=C(N)C(C#N)(C#N)[C@H](c3cccs3)[C@H]2C1 | 39.8% (inactive) |
| CCOC(=O)N1CCN(C(=O)COC(=O)c2ccc(O)cc2O)CC1 | -5.5% (inactive) |
| O=C(Nc1nc2ccc(Cl)cc2s1)c1ccc(N2CCCCC2)c([N+](=O)[O-])c1 | 4.2% (inactive) |
| COCCNC(=O)CSc1nc2ccc(N3CCOCC3)cc2c(=O)n1CCc1ccccc1 | -7.7% (inactive) |
| CN(C)c1ccc(/C=C/C(=O)c2ccccc2O)cc1 | 21.4% (inactive) |
| CC1CN(CCC(=O)Nc2ccc3c(c2)OCO3)CC(C)O1 (centres undefined) | -12% (inactive) |
| CCOC(=O)CCCSc1nc2sc3c(c2c(=O)[nH]1)CCC3 | 1.8% (inactive) |
| CN1C2C=C3C(C#N)=C(N)C(C#N)(C#N)[C@@H](c4ccsc4)[C@@H]3C1CC2 (some centres undefined) | -6.4% (inactive) |
| N#Cc1c(C(F)(F)F)cc(-c2cccs2)nc1SCc1cccnc1 | -12.1% (inactive) |
| CC1=C(C(=O)OCc2ccccc2)C(c2ccccc2Cl)NC(=O)N1CCCCCC(=O)O (centres undefined) | 0.1% (inactive) |

| SMILES | inhibition |
| --- | --- |
| Cc1ccc(C2C3CN(C(C)C)CC=C3C(C#N)=C(N)C2(C#N)C#N)cc1 (centres undefined) | 100% (active) |
| COC(=O)c1cc(NC2c3ccccc3C(=O)N2c2cccnc2)cc(C(=O)OC)c1 (centres undefined) | -4% (inactive) |
| O=C(/C=C/c1ccccc1)NC(NC(=S)Nc1ccc(Cl)cc1)C(Cl)(Cl)Cl (centres undefined) | -0.3% (inactive) |
| COc1ccc(NC(=O)/C(Cl)=C(/Cl)S(=O)Cc2ccccc2)cn1 (centres undefined) | 9.5% (inactive) |
| CCc1cccc2c(C(=O)C(F)(F)F)cn(CC(=O)N3CCOCC3)c12 | 7.2% (inactive) |
| O=Cc1[nH]c2ccccc2c1N(C(=O)CCl)c1ccc([N+](=O)[O-])cc1 | 80.7% (active) |
| CCCC1C2CN(C(C)=O)CC=C2C(C#N)=C(N)C1(C#N)C#N (centres undefined) | 8.7% (inactive) |
| CCCCC[C@H]1CN(CCCC)C(=O)[C@@H]1CC(=O)NCc1ccc(OC)cc1 | 8.5% (inactive) |
| Cc1ccccc1Cn1c2ccccc2c2cnn(CC(=O)NCCCN3CCN(C)CC3)c(=O)c21 | -6.2% (inactive) |
| COc1ccc(/C=N/N2C(=O)CN(C(=O)c3ccccc3)C2c2ccc(OC)cc2)cc1 (centres undefined) | 1.5% (inactive) |
| O=C(/C=C/c1ccncc1)c1cc(Cl)ccc1O | 96.6% (active) |
| COc1ccc(/C=C2\SC(=S)N(CCCC(=O)Nc3ccc(O)cc3)C2=O)cc1 | 44.8% (inactive) |
| CCOc1ccc(NC(=S)N(CCN2CCOCC2)Cc2cc3cc4c(cc3[nH]c2=O)OCCO4)cc1 | 6.4% (inactive) |
| Cc1ccc(CNC(=S)NC2CCCCC2)cc1 | -8.5% (inactive) |
| CCN1CC=C2C(C#N)=C(N)C(C#N)(C#N)[C@H](c3cccc(OC)c3OC)[C@H]2C1 | 100% (active) |
| O=C(/C=C\c1ccco1)c1ccc(NC(=O)c2ccco2)cc1 | 15.5% (inactive) |
| CCOc1ccc(/C=C2\SC(=S)NC2=O)cc1OC | -8% (inactive) |
| COc1ccc2nc(C)cc(NCc3cccc(C(F)(F)F)c3)c2c1 | -5.8% (inactive) |
| CN(C)/C=C1\SC(=S)N(c2ccc(Br)cc2)C1=O | 21.4% (inactive) |
| O=C(CNC(=O)N1CC(=O)Nc2ccccc21)Nc1ccc(F)c(Cl)c1 | -6.4% (inactive) |
| CSc1nc2ccccc2cc1/C=C(\C#N)c1cccc(Cl)c1 | 3.7% (inactive) |
| CC(=O)c1cccc(NC(=O)/C(=C\c2ccco2)NC(=O)c2ccco2)c1 | -5.7% (inactive) |
| O=C(Nc1ccc2c(c1)oc1ccccc12)C1CC1 | 1.2% (inactive) |

| SMILES | inhibition |
| --- | --- |
| Cc1noc(C)c1C(=O)OCC(=O)c1c(N)n(CC(C)C)c(=O)n(C)c1=O | -3.5% (inactive) |
| O=c1[nH]c(CN2CCCC2)nc2sc3c(c12)CCC3 | 0.2% (inactive) |
| O=C1C=CC(=O)N1Cc1ccccc1 | 4.8% (inactive) |
| O=C(CCCN1C(=O)/C(=C/c2cccs2)SC1=S)Nc1ccc(O)c(C(=O)O)c1 | 99.6% (active) |
| O=C(NCc1ccc2c(c1)OCO2)C1CC(=O)N(CCc2ccc(Cl)cc2)C1 (centres undefined) | -11.7% (inactive) |
| Cc1ccc2nc(/C(C#N)=C/c3ccc(O)c(O)c3)[nH]c2c1 | -1.2% (inactive) |
| COc1cc(/C=N/NC(=O)CC2(C)OCCCO2)ccc1OCc1ccc(Cl)cc1Cl | 10.6% (inactive) |
| Nc1nc2ccc([N+](=O)[O-])cc2[nH]1 | 20.4% (inactive) |
| CSc1nc2ccccc2cc1/C=C(\C#N)c1cccc(C)c1 | 55.3% (active) |
| CCn1c(CC(=O)Nc2ccccc2F)nnc1SCC(=O)N1CCN(c2ccccc2)CC1 | -10.6% (inactive) |
| C=CCCCCCCCCc1nc(SCC(C)=O)n[nH]1 | 18.4% (inactive) |
| COc1ccc(C2Nc3cc(OC)ccc3-n3cccc32)cc1 (centres undefined) | 7% (inactive) |
| COC(=O)c1sc(N2C(=O)C(O)=C(C(=O)c3ccc(C)o3)C2c2ccc(F)cc2)nc1C (centres undefined) | 100% (active) |
| CCS(=O)(=O)c1ncc(Cl)c(C(=O)Nc2ccc(S(=O)(=O)N3CCC(C)CC3)cc2)n1 | 27.7% (inactive) |
| COc1ccc(/C=C/C(=O)NCC(=O)N/N=C/c2ccc(OC)cc2)cc1 | 9% (inactive) |
| CN(C)C=NC(=O)c1ccc(N2CCN(c3ncc(C(F)(F)F)cc3Cl)CC2)cc1 | 14.6% (inactive) |
| CCN1/C(=C/C=C/C=C/C=C/c2sc3ccccc3[n+]2CC)Sc2ccccc21 | 44.3% (inactive) |
| O=[N+]([O-])c1ccc2[nH]nc(-c3ccccc3)c2c1 | -6.7% (inactive) |
| CCN1C(=O)/C(=C/C=C2\N(CC)c3cc(S(=O)(=O)N(C)C)ccc3N2c2ccccc2)SC1=S | 62% (active) |
| O=C(CSc1nnc(C2CCCCC2)o1)N1CCCCC1 | 11.7% (inactive) |
| COc1ccc(Cc2nnc(SCC(=O)NC3CCCCC3)n2C)cc1 | 9.8% (inactive) |
| Cc1cccc(N=Cc2[nH]c3ccc(Br)c(Cl)c3c2O)c1 | 54% (active) |
| CNC(=O)/C=C1\NC(C)(C)Cc2c1ccc1ccccc21 | 7.2% (inactive) |

| SMILES | inhibition |
| --- | --- |
| CCCN1C(=O)/C(=C/c2c(N3CCNC(=O)C3CC(=O)OCC)nc3c(C)cccn3c2=O)SC1=S (centres undefined) | 33% (inactive) |
| CCOc1ccc(C2C(C(=O)c3ccc(C)o3)=C(O)C(=O)N2c2nc(C)c(C(=O)OC)s2)cc1 (centres undefined) | 5.8% (inactive) |
| CCCOC(=O)c1ccc(Nc2cc(C)nc3ncnn23)cc1 | 11.5% (inactive) |
| CC(C)c1ccc(NC(=O)CSc2nc3ccsc3c(=O)n2CCC(=O)O)cc1 | 6.9% (inactive) |
| Cc1ccccc1C(=O)N1CCCN(C(=O)c2ccccc2C)CC1 | -12.2% (inactive) |
| CCN1CCN(C(=O)c2ccccc2NC(=O)c2ccc(Cl)cc2)CC1 | 1% (inactive) |
| O=C(NCCN1CCOCC1)c1c[nH]c2ccc(S(=O)(=O)N3CCOCC3)cc2c1=O | 3% (inactive) |
| Cc1cc(-c2nn(-c3ccccc3F)cc2CN2CCCC(CO)C2)c(C)s1 (centres undefined) | 19.6% (inactive) |
| COc1ccc(COc2ccccc2C(=O)Nc2ccccn2)cc1[N+](=O)[O-] | 15.8% (inactive) |
| CCN(CC)S(=O)(=O)c1ccc(Cl)c(NC(=O)c2ccccc2C)c1 | 4.8% (inactive) |
| CCCCOc1ccc(C2C3CN(C(=O)OCC)CC=C3C(C#N)=C(N)C2(C#N)C#N)cc1OC (centres undefined) | -1.9% (inactive) |
| Nc1ccc(S(=O)(=O)NC(Cc2ccccc2)C(=O)O)cc1 (centres undefined) | -10.2% (inactive) |
| CCSC1=NSC2=NC(=O)/C(=C\c3coc4ccccc4c3=O)C(=N)N12 | 36.4% (inactive) |
| O=C(CCN1C(=O)/C(=C\c2ccccc2)SC1=S)Nc1ccc(C(=O)O)cc1 | 27.2% (inactive) |
| CCn1cnc2cc(NCc3ccc(OC)cc3)ccc21 | -12.4% (inactive) |
| CCCCCC(=O)N/N=C(\C)c1ccc(Cl)cc1 | -9.2% (inactive) |
| Cc1ccc(Cn2ncc3c(N4CCN(C)CC4)ncnc32)cc1 | -0.4% (inactive) |
| O=C(/C=C/c1cccs1)c1cc(Cl)ccc1O | -8.1% (inactive) |
| Cc1ccc(C)c(NC(=O)Nc2ccc3c(c2)OCO3)c1 | -7.8% (inactive) |
| CC(C)(C)c1ccc(/C=C2\CCn3c2nc2cc(C(=O)O)ccc2c3=O)cc1 | 17.9% (inactive) |
